The values below come from PubChem BioAssay AID1851 (National Center for Advancing Translational Sciences (NCATS), 2009).

SMILES strings stand for the structures. Screen size: about 16,000 compounds; about 5,100 (32%) were called active. Inconclusive results (about 25%) are left out. Calls come from the whole dose curve; as a rule, active = well fitted curve in the direction sought with a large enough effect; inconclusive = small, poorly fitted or top-dose-only effect, or effect the other way; inactive = no such curve, though single readings can be large or run the other way. The list shows a part of the results.
% is set by controls: 0 for no effect and ±100 for the full control effect.

The assay deals with Cytochrome P450 3A4 (Homo sapiens) (UniProt P08684). The assay is described as follows: Cytochrome panel assay with activity outcomes. Particulars: recombinant CYP, pro-luciferin dealkylation, luminescence, p450-cyp3a4; series mostly up to 57.1 µM; activity, negative = inhibition: at the top concentration.
Sequence of Cytochrome P450 3A4 (Homo sapiens) (P08684 whole entry, looked up): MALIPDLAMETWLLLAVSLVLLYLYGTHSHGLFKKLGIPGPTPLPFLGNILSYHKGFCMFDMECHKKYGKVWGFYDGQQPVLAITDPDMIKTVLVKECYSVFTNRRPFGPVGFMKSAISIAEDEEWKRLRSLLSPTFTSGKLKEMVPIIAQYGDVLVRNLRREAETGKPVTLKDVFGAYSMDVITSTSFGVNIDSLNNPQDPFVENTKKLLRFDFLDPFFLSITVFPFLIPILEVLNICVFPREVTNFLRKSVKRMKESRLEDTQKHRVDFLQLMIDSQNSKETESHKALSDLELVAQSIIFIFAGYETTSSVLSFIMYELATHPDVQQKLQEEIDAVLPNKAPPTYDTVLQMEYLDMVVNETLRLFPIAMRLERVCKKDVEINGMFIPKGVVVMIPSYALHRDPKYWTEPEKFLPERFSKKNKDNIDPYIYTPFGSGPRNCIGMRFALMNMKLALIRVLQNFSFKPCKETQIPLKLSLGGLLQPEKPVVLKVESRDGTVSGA
As to `COc1ccc2c(Cc3c4ccccc4cc4ccccc34)cncc2c1O`, the concentration at half-maximal activity (AC50) was 1 µM (active). On the same count and under the same terms, under `COc1ccc2cc3cc(C(=O)Nc4ccc5c(c4)OCO5)oc3nc2c1` stands 0.355 µM (active). Same read-out and setting: under `CCOC(=O)NC(=O)CSc1nc2ccc(OCC)cc2[nH]1` stands 28.2 µM (active); under `COC(=O)C1(Cc2ccccc2)C=C2C(=C(C(C)C)C(=O)C2C)CN1` (configuration not stated), 7.94 µM (active); under `Cc1cccc(CNc2ncncc2-c2ccc3c(c2)OCO3)c1`, 0.251 µM (active).

As for `Cc1ccccc1C(=O)Nc1cccc(NC(=S)NC(=O)c2cccs2)c1`, the AC50 is 3.55 µM (active).

As to `CCOc1ccc(C(F)(F)F)cc1NC(C)=O`, the “activity, negative = inhibition” value was -25.1% (inactive). Regarding `CN1CCc2nc(N)nc(-c3nc(N)nc4c3CN(C)CC4)c2C1`, the activity, negative = inhibition is 3.49% [at 11.4 µM] (inactive). `CC1(C)C(=O)C(c2ccccc2)=C2CN3C(=O)N(CCc4ccccc4)C(=O)C3(Cc3ccccc3)C=C21` (configuration not stated): the AC50 is 2 µM (active).

As to `O=C(Nc1ccc(-n2nncc2-c2ccco2)cc1)c1ccc(F)cc1`, the AC50 is 0.708 µM (active). Regarding `COc1ccc(C(=O)Nc2cccc(-c3cnc4ccccc4n3)c2)cc1`, the AC50 is 2.51 µM (active). In the case of `O=C(Nc1cccc2cccnc12)[C@@H]1[C@@H](C(=O)O)[C@H]2CC[C@@H]1O2`, the activity, negative = inhibition is -18.7% [at 11.4 µM] (inactive). Regarding `CCCCC(=O)Nc1ccc(C(=O)NNC(=O)CCc2ccccc2)cc1`, the “activity, negative = inhibition” value was -12.2% (inactive). Turning to `COc1ccc(-n2nc(C(=O)NCC(=O)Nc3ccccn3)c3ccccc3c2=O)cc1`, the AC50 is 3.55 µM (active). In the case of `CCOC(=O)c1c(NC(=O)CCC(=O)N2CCOCC2)sc2c1CC(C)(C)OC2`, the AC50 is 12.6 µM (active).

Regarding `CC1(C)S[C@@H]2[C@H](NC(=O)[C@@H](N)c3ccccc3)C(=O)N2[C@H]1C(=O)O[C@H]1OC(=O)c2ccccc21`, the AC50 was 1.58 µM (active).

Turning to `Cn1cc(-c2nc3cnc(N4CCNCC4)nc3n(C)c2=O)c2ccccc21`, the AC50 is 20 µM (active). Still for that read-out and setting: next, `Cc1nc2c(OCc3ccccc3)cccn2c1CC#N`: 15.8 µM (active); `O=c1ccc(NS(=O)(=O)c2ccccc2)cn1Cc1ccc(Cl)c(Cl)c1`: 6.31 µM (active). Regarding `Cc1ccccc1NC(=O)c1cnc(Nc2nc3ccccc3s2)nc1C`, the “activity, negative = inhibition” value was -7.53% (inactive). The same measure, in the same setting: under `Cc1ccc(-c2c3c(nc4sc(C(N)=O)c(N)c24)CCC3)cc1` stands 0.806% [at 2.29 µM] (inactive). Still for that read-out and setting: under `Cc1cc(C(=O)N/N=C/c2cccc(OC(=O)c3ccco3)c2)n[nH]1` stands 7.86% [at 2.29 µM] (inactive). On the same count and under the same terms, next, `NS(=O)(=O)c1ccc(N=Nc2nc3[nH]cnc(=S)c3[nH]2)cc1`: -11.9% [at 11.4 µM] (inactive); `COc1ccccc1NC(=O)c1nc[nH]c1C(=O)Nc1ccccc1OC`: 16.7% (inactive).

As for `C[C@@H](c1ccccc1)N1C(=O)[C@H]2[C@@H]3[C@H](O)C=CC(=O)[C@H]3CC[C@H]2C1=O`, the activity, negative = inhibition was -17.4% [at 11.4 µM] (inactive). The same measure, in the same setting: under `CCN1C(=O)[C@H]2[C@H]3[C@H](O)[C@H](O)C/C(=N/NC(=O)OCc4ccccc4)[C@H]3CC[C@@H]2C1=O` stands -12.4% [at 11.4 µM] (inactive). As for `O=C1C2C3C=CC(C3)C2C(=O)N1/N=C/c1cn(Cc2ccc(F)cc2)c2ccccc12` (configuration not stated), the AC50 was 2.82 µM (active). Still for that read-out and setting: next, `COCCn1c(=O)c(-c2ccc(Cl)cc2)nc2cnc(N(C)C)nc21`: “inactive”.

Consider `O=C(O)C12CC3(C(=O)O)CC(C(=O)O)(CC(C(=O)O)(C1)C3=O)C2=O`, for which the activity, negative = inhibition is -8.55% [at 11.4 µM] (inactive). The same measure, in the same setting: next, `COC(=O)c1ccc(NC(C)=O)o1`: -12.1% (inactive); `Cc1ccc(C(=O)Oc2cc(C)n(C)c(=O)c2)cc1`: -2.99% (inactive).

For `CC(C)NC(=O)N1CCCC2(CCN(S(=O)(=O)c3ccccc3)CC2)C1`, the AC50 is 7.94 µM (active). For `O=C(Cc1ccc(Cl)cc1)NNC(=O)Nc1cccc2ccccc12`, the activity, negative = inhibition is -12.3% [at 2.29 µM] (inactive). Turning to `CCOC(=O)c1[nH]c(C)c(C(=O)OCC(=O)N2c3ccccc3CC2C)c1C` (configuration not stated), the activity, negative = inhibition was -26.3% [at 2.29 µM] (inactive).

For `C[C@@H](c1ccccc1)N1C(=O)[C@H]2[C@H]3[C@H](O)[C@H](O)C/C(=N/OC[C@@H](O)COCc4ccco4)[C@@H]3CC[C@@H]2C1=O`, the AC50 was 3.16 µM (active). With `CCC1(C)Nc2ccccc2C(=O)N1O` (configuration not stated), the “activity, negative = inhibition” value is 8.28% (inactive). As for `Cc1noc(C)c1COc1ccc(C(=O)NCC2CCCO2)cc1` (configuration not stated), the “activity, negative = inhibition” value is -6.7% (inactive). `O=C(NNC(=O)C1CCCCC1)c1cnccn1`: the activity, negative = inhibition is -0.435% [at 2.29 µM] (inactive). Still for that read-out and setting: under `CCCCc1c(O)nc(SCCN(C)C)n(-c2ccccc2)c1=O` stands -3.84% (inactive); under `CCCS(=O)(=O)N1CCCC(C(=O)NCCN(C)Cc2ccccc2)C1` (configuration not stated), 12.8% [at 2.29 µM] (inactive).

For `COc1ccc(/C=N/n2cnc3c([nH]c4ccc(Br)cc43)c2=O)cc1CN1CCOCC1`, the AC50 was 5.01 µM (active). Regarding `CCCCC(=O)Nc1ccc(C)c(O)c1`, the activity, negative = inhibition is 9.17% [at 2.29 µM] (inactive).

In the case of `Cc1c(/N=C/c2ccco2)n(Cc2ccccc2)c2ccccc12`, the AC50 was 7.08 µM (active). The same measure, in the same setting: under `CN(Cc1ccco1)c1nc(-c2ccoc2)nc2ccccc12` stands 25.1 µM (active). With `CC(=O)c1cccc(NC(=O)/C(=C\c2ccco2)NC(=O)c2cccs2)c1`, the AC50 was 20 µM (active). Consider `CS(=O)(=O)N1CCN(c2ccc(C(=O)NC3C4CC5CC(C4)CC3C5)cc2[N+](=O)[O-])CC1` (configuration not stated), for which the “activity, negative = inhibition” value is -25.7% (inactive). As to `Cn1cc(-c2nc3cnc(Oc4ccccc4)nc3n(Cc3cccs3)c2=O)c2ccccc21`, the “activity, negative = inhibition” value is -4.55% (inactive).
